Assay results taken from the supplement of paper PMC7724964.

Columns and labels:
Assay in all cases: phage ELISA signal ratio (GST-PRM binding over GST background); higher = stronger binding of peptide-phage to the PRM
[1] = molecular target: T1, SND1 650-910 TUDOR+SNase (domain begin residue: 650, domain end residue: 910), Q7KZF4
T1 chain: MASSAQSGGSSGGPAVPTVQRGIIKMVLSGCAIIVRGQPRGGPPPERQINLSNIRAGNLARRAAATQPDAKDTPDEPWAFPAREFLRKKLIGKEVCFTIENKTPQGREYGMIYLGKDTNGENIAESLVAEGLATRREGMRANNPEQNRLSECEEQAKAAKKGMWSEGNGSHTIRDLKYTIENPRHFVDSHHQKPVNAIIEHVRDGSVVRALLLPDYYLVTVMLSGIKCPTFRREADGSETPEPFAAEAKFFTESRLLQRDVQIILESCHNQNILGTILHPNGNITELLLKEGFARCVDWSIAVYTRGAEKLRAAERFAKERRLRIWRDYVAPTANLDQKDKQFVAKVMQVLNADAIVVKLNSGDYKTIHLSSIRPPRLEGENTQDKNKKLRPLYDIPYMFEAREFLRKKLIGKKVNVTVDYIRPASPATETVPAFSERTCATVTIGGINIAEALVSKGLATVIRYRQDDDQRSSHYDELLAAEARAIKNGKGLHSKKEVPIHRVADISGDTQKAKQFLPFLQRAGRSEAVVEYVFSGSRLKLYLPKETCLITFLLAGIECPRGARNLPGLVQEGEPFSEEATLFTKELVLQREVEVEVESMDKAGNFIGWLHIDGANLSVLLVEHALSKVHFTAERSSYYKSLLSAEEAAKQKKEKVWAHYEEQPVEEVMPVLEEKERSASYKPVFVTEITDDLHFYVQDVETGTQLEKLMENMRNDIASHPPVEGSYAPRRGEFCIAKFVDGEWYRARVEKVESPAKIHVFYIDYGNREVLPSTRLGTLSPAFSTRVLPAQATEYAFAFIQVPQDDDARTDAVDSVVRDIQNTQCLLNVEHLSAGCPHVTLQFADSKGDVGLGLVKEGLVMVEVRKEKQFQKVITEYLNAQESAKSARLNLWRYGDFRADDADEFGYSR
Procedure, shortened: (§1)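 Human peptide recognition domains were expressed in 96-well plates as fusions to the C-terminus of glutathione S-transferase (GST) and selected against an M13 phage library displaying randomized hexadecapeptides, cysteine-free and glycine-flanked, on the gene-8 major coat protein. Five selection rounds were run, and approximately 48 individual clones from rounds 4 and 5 were tested by phage ELISA. Each value is the ELISA signal on the GST-domain fusion divided by the signal on GST alone. Positive clones were sequenced.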

[2] = molecular target: T2, SPSB2 26-221 SPRY (domain begin residue: 26, domain end residue: 221), Q99619
T2 chain: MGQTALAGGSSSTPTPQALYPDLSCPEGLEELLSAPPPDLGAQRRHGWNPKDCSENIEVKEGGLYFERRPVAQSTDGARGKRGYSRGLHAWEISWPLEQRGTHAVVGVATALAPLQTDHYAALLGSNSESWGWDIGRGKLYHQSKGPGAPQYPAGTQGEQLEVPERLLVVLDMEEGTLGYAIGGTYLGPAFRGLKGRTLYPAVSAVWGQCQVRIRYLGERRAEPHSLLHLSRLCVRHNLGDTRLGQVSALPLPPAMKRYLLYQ
Procedure, shortened: as §1

[3] = molecular target: T3, SPRED3 1-117 WH1 (domain begin residue: 1, domain end residue: 117), Q2MJR0
T3 chain: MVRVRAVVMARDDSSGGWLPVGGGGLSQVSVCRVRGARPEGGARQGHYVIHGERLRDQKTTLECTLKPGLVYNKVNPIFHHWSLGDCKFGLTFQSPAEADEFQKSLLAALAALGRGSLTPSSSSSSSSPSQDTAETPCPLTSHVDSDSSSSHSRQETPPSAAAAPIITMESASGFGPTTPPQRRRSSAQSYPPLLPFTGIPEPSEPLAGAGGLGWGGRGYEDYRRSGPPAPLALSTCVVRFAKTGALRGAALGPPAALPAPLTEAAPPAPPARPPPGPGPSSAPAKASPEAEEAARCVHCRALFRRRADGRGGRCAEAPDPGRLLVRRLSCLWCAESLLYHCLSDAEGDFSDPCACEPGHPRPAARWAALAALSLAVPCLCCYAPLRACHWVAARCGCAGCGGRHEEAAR
Procedure, shortened: as §1

[4] = molecular target: T4, SPRED2 1-124 WH1 (domain begin residue: 1, domain end residue: 124), Q7Z698
T4 chain: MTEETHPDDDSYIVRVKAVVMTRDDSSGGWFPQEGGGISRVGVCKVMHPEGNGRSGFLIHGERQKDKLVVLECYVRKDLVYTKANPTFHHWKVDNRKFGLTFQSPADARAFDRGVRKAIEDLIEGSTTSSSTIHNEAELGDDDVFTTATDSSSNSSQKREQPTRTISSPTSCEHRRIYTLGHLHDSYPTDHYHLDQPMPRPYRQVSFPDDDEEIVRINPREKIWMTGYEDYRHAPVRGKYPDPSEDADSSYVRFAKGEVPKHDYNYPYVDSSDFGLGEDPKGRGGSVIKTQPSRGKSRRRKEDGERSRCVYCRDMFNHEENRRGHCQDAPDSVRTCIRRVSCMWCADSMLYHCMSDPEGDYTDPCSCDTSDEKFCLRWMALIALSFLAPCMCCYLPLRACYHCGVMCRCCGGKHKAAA
Procedure, shortened: as §1

[5] = molecular target: T5, SFN 1-236 14-3-3 (domain begin residue: 1, domain end residue: 236), P31947
T5 chain: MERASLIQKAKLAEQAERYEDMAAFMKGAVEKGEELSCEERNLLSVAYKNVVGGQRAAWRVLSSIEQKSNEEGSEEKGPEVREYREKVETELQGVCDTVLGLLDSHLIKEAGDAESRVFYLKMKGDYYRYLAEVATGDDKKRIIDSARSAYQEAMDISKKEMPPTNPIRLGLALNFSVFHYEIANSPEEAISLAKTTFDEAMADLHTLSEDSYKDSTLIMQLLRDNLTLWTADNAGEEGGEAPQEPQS
Procedure, shortened: as §1

[6] = molecular target: T6, SPRED1 13-131 WH1 (domain begin residue: 13, domain end residue: 131), Q7Z699
T6 chain: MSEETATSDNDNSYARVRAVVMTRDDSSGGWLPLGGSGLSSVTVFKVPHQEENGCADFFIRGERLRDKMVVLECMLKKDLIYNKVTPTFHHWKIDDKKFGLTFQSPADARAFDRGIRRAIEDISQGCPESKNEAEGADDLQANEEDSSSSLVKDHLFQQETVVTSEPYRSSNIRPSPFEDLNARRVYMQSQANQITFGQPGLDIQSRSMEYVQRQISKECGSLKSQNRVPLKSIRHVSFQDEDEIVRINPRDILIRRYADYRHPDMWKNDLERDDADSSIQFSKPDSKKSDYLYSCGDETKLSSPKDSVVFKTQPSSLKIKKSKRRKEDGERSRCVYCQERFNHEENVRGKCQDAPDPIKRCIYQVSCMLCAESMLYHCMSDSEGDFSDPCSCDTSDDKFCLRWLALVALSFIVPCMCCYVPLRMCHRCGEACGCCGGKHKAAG
Procedure, shortened: as §1

[7] = molecular target: T7, SHC1 149-317 PID (domain begin residue: 149, domain end residue: 317), P29353
T7 chain: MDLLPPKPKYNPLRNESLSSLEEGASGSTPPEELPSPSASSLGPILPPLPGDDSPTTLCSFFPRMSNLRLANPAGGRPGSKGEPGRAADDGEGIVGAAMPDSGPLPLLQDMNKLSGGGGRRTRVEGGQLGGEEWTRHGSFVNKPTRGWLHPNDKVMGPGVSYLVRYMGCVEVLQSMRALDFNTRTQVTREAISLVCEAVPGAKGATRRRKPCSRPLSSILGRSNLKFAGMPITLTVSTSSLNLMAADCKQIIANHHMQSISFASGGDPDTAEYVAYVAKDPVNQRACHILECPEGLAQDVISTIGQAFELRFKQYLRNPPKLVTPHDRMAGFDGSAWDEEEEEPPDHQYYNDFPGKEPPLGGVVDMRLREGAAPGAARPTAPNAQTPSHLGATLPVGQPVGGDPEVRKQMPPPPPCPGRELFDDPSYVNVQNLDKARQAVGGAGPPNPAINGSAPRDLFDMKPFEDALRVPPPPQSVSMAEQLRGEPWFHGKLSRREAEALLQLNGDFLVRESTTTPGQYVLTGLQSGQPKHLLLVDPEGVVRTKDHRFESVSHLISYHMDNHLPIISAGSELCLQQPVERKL
Procedure, shortened: as §1

[8] = molecular target: T8, SPAG1 615-745 TPR_1 (domain begin residue: 615, domain end residue: 745), Q07617
T8 chain: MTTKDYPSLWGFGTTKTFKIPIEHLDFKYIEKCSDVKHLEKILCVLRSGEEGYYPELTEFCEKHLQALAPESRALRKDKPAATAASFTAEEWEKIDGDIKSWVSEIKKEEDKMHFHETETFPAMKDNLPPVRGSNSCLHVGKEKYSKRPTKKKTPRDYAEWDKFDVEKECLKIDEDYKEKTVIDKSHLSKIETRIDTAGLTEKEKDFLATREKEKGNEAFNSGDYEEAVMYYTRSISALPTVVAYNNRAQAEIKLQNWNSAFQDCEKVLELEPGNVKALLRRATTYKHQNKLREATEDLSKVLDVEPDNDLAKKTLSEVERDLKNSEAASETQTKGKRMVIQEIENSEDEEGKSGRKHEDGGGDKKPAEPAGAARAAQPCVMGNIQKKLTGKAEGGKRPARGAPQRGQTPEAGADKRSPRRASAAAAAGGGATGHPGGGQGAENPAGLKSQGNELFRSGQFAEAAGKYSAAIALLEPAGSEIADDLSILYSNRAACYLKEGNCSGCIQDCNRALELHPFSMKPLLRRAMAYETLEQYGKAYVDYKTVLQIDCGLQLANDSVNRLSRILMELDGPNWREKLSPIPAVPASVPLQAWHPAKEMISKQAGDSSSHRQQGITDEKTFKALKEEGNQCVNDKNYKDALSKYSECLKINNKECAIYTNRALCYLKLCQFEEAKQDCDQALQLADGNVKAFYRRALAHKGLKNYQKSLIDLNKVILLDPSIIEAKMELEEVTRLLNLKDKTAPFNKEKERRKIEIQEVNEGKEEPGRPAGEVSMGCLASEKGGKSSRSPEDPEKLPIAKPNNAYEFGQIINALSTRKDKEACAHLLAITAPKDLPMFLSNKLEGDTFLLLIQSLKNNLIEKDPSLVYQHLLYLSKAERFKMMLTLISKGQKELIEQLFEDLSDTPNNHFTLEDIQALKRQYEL
Procedure, shortened: as §1

GDYMSMLFMQEWGPFN
phage ELISA signal ratio [1]: 5.51

DFNNNTGPRLAAETIV
phage ELISA signal ratio [2]: 11.5

LDWDWVQWHFDDAMRW
phage ELISA signal ratio [3]: 7.1

PWDMIWDDPSWAPMLE
phage ELISA signal ratio [1]: 7.49

YDWFSAVVEDQWEKVS
phage ELISA signal ratio [1]: 6.56

MGQLQDMQNNNWVPIV
phage ELISA signal ratio [2]: 33.8

GIVPWWHDSGDHWGPL
phage ELISA signal ratio [4]: 19.4

DWVLYKEWVPQWPHNF
phage ELISA signal ratio [5]: 17.1

WATVSEWGDWTTVVFN
phage ELISA signal ratio [6]: 3.55

GPMIGWNQEYIFFSEH
phage ELISA signal ratio [7]: 16.2

NDQYTWSQVHQGWLPL
phage ELISA signal ratio [3]: 26.5

MEVFDMNGNYPVRSRT
phage ELISA signal ratio [2]: 25

EQWWHTPQSVQAWINS
phage ELISA signal ratio [3]: 19.5

YFYLDSNNNQVIPSSV
phage ELISA signal ratio [2]: 21.9

IVDTYWAMENNNVGTV
phage ELISA signal ratio [2]: 29.6

EWGIMDSEWWGRYYEM
phage ELISA signal ratio [7]: 6.81

PVQWGDWSYPYDLSGQ
phage ELISA signal ratio [4]: 12.6

EELWDQWHSWVTEPDE
phage ELISA signal ratio [1]: 4.69

VVYTGVDHNGNMYPVR
phage ELISA signal ratio [2]: 9.45

NLWPEVEPIMDNWQPS
phage ELISA signal ratio [4]: 6.67

GYKLWETETSWWFVPA
phage ELISA signal ratio [4]: 14

WLAQDYNNNHMWLDWK
phage ELISA signal ratio [2]: 27.1

HVQWINHSFMMDMPQN
phage ELISA signal ratio [7]: 15.5

WTWMGDEEVFYHESLL
phage ELISA signal ratio [3]: 23.8

HEMFLWDGETVMQVWW
phage ELISA signal ratio [3]: 20.8

WEWKDYEKVVHFQDMK
phage ELISA signal ratio [3]: 3.38

AWFEGPFDTSHWQWEA
phage ELISA signal ratio [4]: 7.72

VTPQEMWEEYIATLQI
phage ELISA signal ratio [3]: 23.4

YYLDENQNWISEGFLW
phage ELISA signal ratio [2]: 12.1

ERVMDLNGNWITKSVA
phage ELISA signal ratio [2]: 10.8

RSDYARDANGNMVVEF
phage ELISA signal ratio [2]: 21.3

ESEGSHYWNYFADAIA
phage ELISA signal ratio [7]: 18.2

LEEHWQWWVDDMMPME
phage ELISA signal ratio [7]: 4.84

PKWEFFQDHTQDHHNQ
phage ELISA signal ratio [7]: 6.37

TWGWFDTGEAWSTMSM
phage ELISA signal ratio [4]: 10

PWHARDMNGNWTQRIE
phage ELISA signal ratio [2]: 12.3

NTMWFDLWDINNNPLS
phage ELISA signal ratio [2]: 32.3

WEGYYQFLVPDTHTSE
phage ELISA signal ratio [7]: 18.9

DVWYTTSESIIQYMQS
phage ELISA signal ratio [3]: 27.7

GAGELEWYPIWWDVTH
phage ELISA signal ratio [4]: 17.3

WREEPHFHRDENGNII
phage ELISA signal ratio [2]: 28.9

MNFMDIWDHMAIPPEQ
phage ELISA signal ratio [1]: 7.06

YEEFLDLNSNLQGLKT
phage ELISA signal ratio [2]: 12.3

EPDYGTAWFQHMMQEW
phage ELISA signal ratio [3]: 31

MVDLNGNTYSESMVAV
phage ELISA signal ratio [2]: 33.8

MWMWDGMQVVHLFEQY
phage ELISA signal ratio [3]: 20.5

QVDQGEYVYGFWWEVL
phage ELISA signal ratio [7]: 9.85

AHFELMNNNWLVPEFW
phage ELISA signal ratio [2]: 30.8

SSMWWTDTGDMYLRPE
phage ELISA signal ratio [4]: 4.88

MDLLEQQMWQDYFLWH
phage ELISA signal ratio [8]: 3.83

FEEMELVGDLNNNMMP
phage ELISA signal ratio [2]: 32.8

EWNKNLHWFEVFDQEV
phage ELISA signal ratio [7]: 20.3

TGENNNVMPPHLSEHV
phage ELISA signal ratio [2]: 11.7

TPWWETTSTVMTYIKM
phage ELISA signal ratio [3]: 19.4

HPIFNDAGGLQGWFSY
phage ELISA signal ratio [4]: 11.1

DPGWYWEPAMLEAEWA
phage ELISA signal ratio [3]: 28.4

WMWDGLAVVHMVPESV
phage ELISA signal ratio [3]: 8.68
